# Laboratory results from PubChem BioAssay AID1066 (SRMLSC, 2008).
# Out of some 190,000 compounds screened, about 790 (0.42%) were called active.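 Rule for the calls: active = inhibition above a set limit, the median over all tested compounds plus 3 SD (cut at about 9.5% in these data); inconclusive = no clear call, values can overlap the other calls; inactive = the rest.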 Shown is part of a subset that was picked to be rich in actives.
# System: HMG-CoA reductase (Enterococcus faecalis, mvaE)
# Test: class II HMG-CoA reductase enzyme inhibition – biochemical, Enterococcus faecalis, primary screen (AID 1066);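 note: enzyme runs in reverse so mevalonate oxidation gives rising NADPH absorbance; 0% = complete reaction with DMSO and 100% = background rate lacking mevalonate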
# Details: purified E. faecalis HMGR, NADPH absorbance 340 nm kinetic; at 10 µM; active compounds read high
row,Structure (SMILES),inhibition
1,CN(C)CCCN=Cc1c(O)n(Cc2ccco2)c(=O)[nH]c1=O,6.16% (inactive)
2,O=C(O)CCn1cc(C=C2C(=O)NC(=S)NC2=O)c(-c2cccc(Br)c2)n1,1.54% (inactive)
3,CN(C)c1nc(N(C)C)nc(N(C#N)CCCl)n1,-6.92% (inactive)
4,COc1ccc(CCn2c(O)c(C=NCCCn3ccnc3)c(=O)[nH]c2=O)cc1OC,13.7% (active)
5,COc1ccc(CCn2c(O)c(C=NC3CC3)c(=O)[nH]c2=O)cc1OC,-3.24% (inactive)
